Experiment [1] concerns S. cerevisiae SK1 pCDA2-eGFP (USY613), sporulating. The experiment is described as follows: CDA2-GFP sporulation assay sensitivity score (z-score vs DMSO controls); higher = stronger inhibition of sporulation, active = hit call of the paper.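 Further: active if sensitivity score above 5.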
Experiment [2] deals with S. cerevisiae NKY1551 his4x/his4B, sporulating. The experiment is described as follows: HIS4 meiotic recombination assay sensitivity score (z-score vs DMSO controls); higher = stronger inhibition of sporulation/recombination, active = hit call of the paper.
Experiment [3] deals with S. cerevisiae AD1-9 (efflux-pump deficient), vegetative growth in YPD. The experiment is described as follows: growth sensitivity score (doubling time z-score vs DMSO controls); higher = slower growth, strongly negative scores also mark growth inhibition (complete suppression), active = hit call of the paper. The essentials: (§1)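 Optical density of Saccharomyces cerevisiae cultures in microtiter plates was followed every 15 min for 24 hours after seeding at an OD600 of 0.065. Eight solvent-only wells were run per experiment. Growth sensitivity scores were found by subtracting the solvent-only mean from the compound mean and dividing by the solvent-only standard deviation.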

For experiment [4], the system named is S. cerevisiae BY4741 (wild-type), vegetative growth in YPD. The description is as above. The essentials:
as §1

Counter-ions that a name gives are not always drawn.
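Wherever HIS4 meiotic recombination assay sensitivity score (z-score vs DMSO controls) is given: active if sensitivity score above 5.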

In the case of `O=C1N[C@H](C(=O)O)CS1` [Procysteine] (stock concentration (mM, diluted 1:100): 10), the “CDA2-GFP sporulation assay sensitivity score” value in experiment [1] was 0.97 (inactive). In addition, the “HIS4 meiotic recombination assay sensitivity score” value in experiment [2] was -0.93 (inactive). For the same molecule, the figures for the growth sensitivity score in experiment [3] and in experiment [4] were -2.4 and -0.31 (inactive), respectively.

With `CCN(CC)CC1CCCCN1CC(=O)N1c2ccccc2C(=O)Nc2cccnc21` (stereo not drawn) [Otenzepad] (stock concentration (mM, diluted 1:100): 10), the “CDA2-GFP sporulation assay sensitivity score” value in experiment [1] was 0.65 (inactive). The “HIS4 meiotic recombination assay sensitivity score” value in experiment [2] is -0.63 (inactive). In addition, the growth sensitivity score in experiment [3] was -1.89 (inactive); in experiment [4], -2.57.

Turning to `CN(Cc1cnc2nc(N)nc(N)c2n1)c1ccc(C(=O)N[C@@H](CCC(=O)O)C(=O)O)cc1` [Methotrexate] (stock concentration (mM, diluted 1:100): 14.6), the “CDA2-GFP sporulation assay sensitivity score” value in experiment [1] is -2.22 (inactive). For the same molecule, in experiment [2], the “HIS4 meiotic recombination assay sensitivity score” value is 0.19 (inactive). Besides, the growth sensitivity score in experiment [3] is -2.15; in experiment [4], -0.16 (inactive).

Turning to `CN(C)CCc1c[nH]c2ccc(C[C@H]3COC(=O)N3)cc12` [Zolmitriptan] (stock concentration (mM, diluted 1:100): 10), in experiment [1], the “CDA2-GFP sporulation assay sensitivity score” value was -0.81 (inactive). Further, in experiment [2], the “HIS4 meiotic recombination assay sensitivity score” value is 0.22 (inactive). Further, the growth sensitivity score in experiment [3] was -1.29 (inactive); in experiment [4], -0.77 (inactive).

For the molecule `Nc1nc2ccc(OC(F)(F)F)cc2s1` [Riluzole] (stock concentration (mM, diluted 1:100): 9.9), the “CDA2-GFP sporulation assay sensitivity score” value in experiment [1] is 16.9 (active). Moreover, in experiment [2], the “HIS4 meiotic recombination assay sensitivity score” value was 6.83 (active). The growth sensitivity score in experiment [3] was 15.4 (active); in experiment [4] it was 5.49 (active).

Take `COc1ccc2cc([C@H](C)C(=O)O)ccc2c1` [Naproxen sodium] (stock concentration (mM, diluted 1:100): 10): in experiment [1], the “CDA2-GFP sporulation assay sensitivity score” value was 1.69 (inactive). Besides, the “HIS4 meiotic recombination assay sensitivity score” value in experiment [2] was -0.09 (inactive). Also, the growth sensitivity score in experiment [3] is 1.41 (inactive); in experiment [4], -0.72 (inactive).

For the molecule `CC(CCCCC(=O)Nc1ccc(C(F)(F)F)cc1)NCCc1cnc[nH]1` (stereo not drawn) (stock concentration (mM, diluted 1:100): 10), the “CDA2-GFP sporulation assay sensitivity score” value in experiment [1] was 2.58 (inactive). The “HIS4 meiotic recombination assay sensitivity score” value in experiment [2] is -0.79 (inactive). The growth sensitivity score is 1.41 (inactive) in experiment [3] and -0.06 (inactive) in experiment [4].

`CC(C)OC(=O)CCC/C=C\C[C@@H]1[C@@H](CC[C@@H](O)CCc2ccccc2)[C@H](O)C[C@@H]1O` [Latanoprost] (stock concentration (mM, diluted 1:100): 10.3): the “CDA2-GFP sporulation assay sensitivity score” value in experiment [1] is 8.85 (active). Moreover, in experiment [2], the “HIS4 meiotic recombination assay sensitivity score” value is 0.65 (inactive). In addition, the growth sensitivity score in experiment [3] is 125 (active); in experiment [4], 0.43 (inactive).

Regarding `CN(CCOc1ccc(CC2SC(=O)NC2=O)cc1)c1ccccn1` (stereo not drawn) [Rosigltazone hydrochloride] (stock concentration (mM, diluted 1:100): 8.2), the “CDA2-GFP sporulation assay sensitivity score” value in experiment [1] is -0.4 (inactive). In addition, the “HIS4 meiotic recombination assay sensitivity score” value in experiment [2] was 2.69 (inactive). Besides, the results for the growth sensitivity score in experiment [3] and in experiment [4] were 0.66 (inactive) and 2.48 (active), respectively.

With `Cc1onc(-c2ccccc2)c1-c1ccc(S(N)(=O)=O)cc1` [Valdecoxib] (stock concentration (mM, diluted 1:100): 10), the “CDA2-GFP sporulation assay sensitivity score” value in experiment [1] is -1.13 (inactive). Also, the “HIS4 meiotic recombination assay sensitivity score” value in experiment [2] was -1.51 (inactive). For the same molecule, the figures for the growth sensitivity score in experiment [3] and in experiment [4] were 11 (active) and 0.72 (inactive), respectively.

On to `CC(c1cc2ccccc2s1)N(O)C(N)=O` (stereo not drawn) [Zileuton] (stock concentration (mM, diluted 1:100): 10), for which, in experiment [1], the “CDA2-GFP sporulation assay sensitivity score” value is -0.22 (inactive). For the same molecule, in experiment [2], the “HIS4 meiotic recombination assay sensitivity score” value was -2.31 (inactive). The growth sensitivity score was 0.45 (inactive) in experiment [3] and -0.81 (inactive) in experiment [4].

For `C[C@@H]1CN(CCCn2c3ccccc3c3ccccc32)C[C@H](C)N1` [Rimcazole] (stock concentration (mM, diluted 1:100): 10.1), in experiment [1], the “CDA2-GFP sporulation assay sensitivity score” value is 14.4 (active). The “HIS4 meiotic recombination assay sensitivity score” value in experiment [2] was -2.16 (inactive). Further, the results for the growth sensitivity score in experiment [3] and in experiment [4] were 20.3 (active) and 89.4 (active), respectively.

Turning to `Nc1nc(O)c2ncn(CCC(CO)CO)c2n1` [Penciclovir] (stock concentration (mM, diluted 1:100): 10), the “CDA2-GFP sporulation assay sensitivity score” value in experiment [1] was 0.81 (inactive). Besides, the “HIS4 meiotic recombination assay sensitivity score” value in experiment [2] is -0.35 (inactive). Further, the growth sensitivity score was -0.22 (inactive) in experiment [3] and -0.88 (inactive) in experiment [4].

Regarding `COc1ccnc(C[S+]([O-])c2nc3cc(OC(F)F)ccc3[nH]2)c1OC` (stereo not drawn) [Pantoprazole sodium] (stock concentration (mM, diluted 1:100): 10), the “CDA2-GFP sporulation assay sensitivity score” value in experiment [1] is 0.75 (inactive). For the same molecule, the “HIS4 meiotic recombination assay sensitivity score” value in experiment [2] was 0.54 (inactive). Besides, the growth sensitivity score is -2.1 in experiment [3] and -0.44 (inactive) in experiment [4].

With `CCCCC(=O)N(Cc1ccc(-c2ccccc2-c2nnn[nH]2)cc1)[C@H](C(=O)O)C(C)C` [Valsartan] (stock concentration (mM, diluted 1:100): 10), in experiment [1], the “CDA2-GFP sporulation assay sensitivity score” value is 0.42 (inactive). For the same molecule, the “HIS4 meiotic recombination assay sensitivity score” value in experiment [2] is -0.5 (inactive). Also, the growth sensitivity score in experiment [3] is -1.81 (inactive); in experiment [4], -1.05 (inactive).

For `CCCCCCNC(=O)n1cc(F)c(=O)[nH]c1=O` [Carmofur] (stock concentration (mM, diluted 1:100): 10.3), in experiment [1], the “CDA2-GFP sporulation assay sensitivity score” value is 0.49 (inactive). Besides, the “HIS4 meiotic recombination assay sensitivity score” value in experiment [2] is -2.78 (inactive). Also, the growth sensitivity score was 22.8 (active) in experiment [3] and 37.2 (active) in experiment [4].

On to `COc1cc2nc(N(C)CCCNC(=O)C3CCCO3)nc(N)c2cc1OC` (stereo not drawn) [Alfuzosin] (stock concentration (mM, diluted 1:100): 10), for which the “CDA2-GFP sporulation assay sensitivity score” value in experiment [1] was 0.06 (inactive). Besides, in experiment [2], the “HIS4 meiotic recombination assay sensitivity score” value is -0.29 (inactive). Moreover, the growth sensitivity score in experiment [3] was -1.12 (inactive); in experiment [4], -0.26 (inactive).

Source of the values: the supplement of paper PMC3414501.
